An excerpt weighted towards active compounds, which were near 1.6% of everything screened.
KCNQ2 pot: enhances the rat KCNQ2 potassium channel; O88943; CHO-K1 KCNQ2, FluxOR thallium flux fluorescence; hits give high values; B-score at 10 µM; 310,000 tested, 0.54% active;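 active = fluorescence ratio B-score at least 3 SD of library B-scores, with initial fluorescence B-score within 3 of them, cut at about 5.3 in these data; same plate scores as AID 2156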;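 also: B-score of peak minus minimum over baseline fluorescence ratio after K+ and Tl+ stimulus; positive B-score means potentiation of KCNQ2 with more thallium influx and brighter signal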
KCNQ2 block: blocks the rat KCNQ2 potassium channel | O88943 | CHO-K1 KCNQ2, FluxOR thallium flux, 20 min; hits give low values | B-score at 10 µM | 310,000 tested, 1.1% active | AID 2156;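 active = fluorescence ratio B-score at most minus 3 library SDs, with starting brightness B-score within 2 library SDs, cut at about -5.5 in these data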
Kir21 confirm: confirmation of mouse Kir2.1 potassium channel inhibitors; Tl flux remaining, % of negative control (hits give low values), % at 10 µM; 2,300 tested, 41% active; Kir2.1-expressing cells, FluxOR thallium flux fluorescence; hits give low values; shares compounds with KCNQ2 pot;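 active = Primary-screen hit whose thallium flux fell at least 3 control SD below untreated wells in both duplicates, with normal baseline fluorescence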;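 also: 0% = blank wells without stimulus and 100% = stimulated no-compound controls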
Target sequence (P35561 whole entry, looked up): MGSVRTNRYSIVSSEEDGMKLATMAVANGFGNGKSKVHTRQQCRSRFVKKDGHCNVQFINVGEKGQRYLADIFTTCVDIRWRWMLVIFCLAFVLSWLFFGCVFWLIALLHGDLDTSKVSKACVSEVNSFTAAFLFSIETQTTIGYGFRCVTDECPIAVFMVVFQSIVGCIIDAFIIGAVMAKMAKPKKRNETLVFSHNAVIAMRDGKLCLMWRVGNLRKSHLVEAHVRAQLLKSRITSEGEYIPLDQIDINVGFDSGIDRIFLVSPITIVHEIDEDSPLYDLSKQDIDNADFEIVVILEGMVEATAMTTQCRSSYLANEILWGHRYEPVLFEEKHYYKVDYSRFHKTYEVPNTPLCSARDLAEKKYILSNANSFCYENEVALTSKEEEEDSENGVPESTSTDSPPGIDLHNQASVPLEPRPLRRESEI
HEK293 ctr: parental HEK293 activity in Kir2.1 inhibitor counter-screen; FluxOR signal as % of negative control (100 = no effect), % at 10 µM; 2,300 tested, 19% active; parental HEK293 cells, FluxOR thallium flux fluorescence; 0% = unstimulated blank wells; shares compounds with KCNQ2 pot; AID 2105;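 active = dye signal at least 3 control SD above or below untreated wells in both duplicates, raw fluorescence within 3, either direction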;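 also: percent is based on the flux ratio of peak minus minimum fluorescence over baseline F0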
CHO-K1 Tl ctr: parental CHO-K1 activity in KCNQ2 potentiator counter-screen; shares compounds with KCNQ2 pot; parental CHO-K1 cells, FluxOR thallium flux fluorescence; zero = vehicle mean+3SD, 100% = vehicle-minus-blank window; activity increase over 3SD of controls, % at 10 µM; 1,200 tested, 43% active; AID 2282;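 active = signal rise of at least 3 SD above the untreated control mean, in both duplicate wells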;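 also: counter screen of KCNQ2 potentiator hits so any rise reflects channel-independent effects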
KCNQ1 sel pot: tests whether KCNQ2 potentiators also act on human KCNQ1. AID 2283. 1,200 tested, 28% active. CHO KCNQ1 stable, FluxOR thallium flux fluorescence; beyond 3SD, as % of vehicle-control signal. shares compounds with KCNQ2 pot. activation over 3SD threshold, % at 10 µM;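 active = fluorescence ratio rise of at least 3 SD of vehicle wells above their mean, in both replicate wells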;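 also: 0% = vehicle mean plus 3 SD and 100% = vehicle minus unstimulated blank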
KCNQ2 pot conf: confirmation of rat KCNQ2 potassium channel potentiators; CHO-KCNQ2 cells, FluxOR thallium flux fluorescence; shares compounds with KCNQ2 pot; potentiation, less the hit threshold, % at 10 µM; 1,200 tested, 68% active; AID 2287;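 active = fluorescence ratio rising 3 SD or more over the vehicle control mean in both replicates, plus primary screen hit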;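 also: peak minus minimum thallium fluorescence divided by baseline after K/Tl stimulus; 0% = vehicle mean plus 3 SD and 100% = vehicle minus unstimulated blank difference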
Kir21 spec: selectivity of KCNQ2 potentiators: effect on mouse Kir2.1; shares compounds with KCNQ2 pot; HEK293 Kir2.1, FluxOR thallium flux fluorescence; activity over 3SD threshold, % at 10 µM; 1,200 tested, 2% active; AID 2345;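 active = fluorescence ratio rise of at least 3 SD above the vehicle-control mean, seen in both replicates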;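 also: 0% = vehicle mean plus 3 SD and 100% = vehicle minus no-stimulus blank window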
KCNQ2 W236L MoA: KCNQ2 potentiators acting on retigabine-insensitive rat KCNQ2 W236L mutant; current increase over 3SD of negative controls (%), hits give high values, % at 25 µM; CHO KCNQ2-W236L, automated patch clamp current; AID 2558; shares compounds with KCNQ2 pot; 940 tested, 10% active;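 active = current increase at least 3 SD of the untreated controls above them in both duplicate recordings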
Active calls of the source: *; i = inactive; / = no result shown.

SMILES | KCNQ2 pot | KCNQ2 block | Kir21 confirm | HEK293 ctr | others
CCOc1cc(N2CCOCC2)c(OCC)cc1NC(=O)Cc1cccc2ccccc12 | 8.2* | i | i | i | CHO-K1 Tl ctr=2.4*;KCNQ1 sel pot=26*;KCNQ2 pot conf=9.3*;Kir21 spec=-41;KCNQ2 W236L MoA=i
Cn1c(=O)c(C(=O)Nc2ccccc2S(N)(=O)=O)c(O)c2ccccc21 | 6* | i | i | i | CHO-K1 Tl ctr=-19;KCNQ1 sel pot=-11;KCNQ2 pot conf=-4;Kir21 spec=-35
O=C(O)Cc1coc2cc3c(cc12)CCC3 | / | i | / | /
O=C(Nc1nccs1)c1ccc2ccccc2c1 | 1.3 | i | / | /
CC(C)c1ccc(N(CC(=O)NCc2cccnc2)S(=O)(=O)c2ccccc2)cc1 | 0.5 | i | / | /
CS(=O)(=O)N1CCc2cc(NC(=O)c3ccc(Cl)cc3Cl)ccc21 | / | i | / | /
CN(C)S(=O)(=O)c1cccc(C(=O)Nc2n[nH]c(C(F)(F)F)n2)c1 | 1 | i | / | /
COc1ccc(CNC(=O)CN(C)S(=O)(=O)c2ccc(Cl)cc2)cc1 | / | i | / | /
COc1ccc(NC(=O)COc2cccc3c2CCN(C)C3=O)c(OC)c1 | 0.13 | i | / | /
O=C1CSC(c2ccc(Cl)cc2)N1C1CCCCC1 (stereo not given) | / | i | 64%* | i
CC(CC(=O)Nc1ccc2c(c1)OCCO2)c1ccccc1 (stereo not given) | 1.7 | i | / | /
Cc1ccc(NC(=S)NC(=O)c2sc3ccccc3c2Cl)c(C(=O)O)c1 | 14* | i | i | i | CHO-K1 Tl ctr=2.0*;KCNQ1 sel pot=-15;KCNQ2 pot conf=29*;Kir21 spec=-20;KCNQ2 W236L MoA=i
Cc1ccc(C(=O)NCCN2C3=NC[C@@H](Cc4ccccc4)N3C[C@H]2Cc2ccc(O)cc2)cc1Br | / | i | 54%* | i
O=C1C=CC(=O)N1Cc1ccccc1 | / | i | / | /
Cc1ccc(CNC(=S)NC2CCCCC2)cc1 | 6.4* | i | i | i | CHO-K1 Tl ctr=-6;KCNQ1 sel pot=-16;KCNQ2 pot conf=7.2*;Kir21 spec=-48;KCNQ2 W236L MoA=i
CCN(CC(=O)NCCc1ccc(S(N)(=O)=O)cc1)Cc1ccccc1 | / | i | / | /
COc1cc(C(=S)N2CCCCC2)ccc1OCC(=O)N1CCCC1 | 0.68 | i | / | /
Cc1ccc(C(C2C(=O)CC(C)(C)CC2=O)C2C(=O)CC(C)(C)CC2=O)s1 | 5.6* | i | i | i | CHO-K1 Tl ctr=-1;KCNQ1 sel pot=-20;KCNQ2 pot conf=-31;Kir21 spec=-58
COC(=O)C1=C(C)N(Cc2ccccc2)C(=NCC(C)C)N[C@H]1c1ccccc1 | / | i | i | i
O=C(N=C1SC2CS(=O)(=O)CC2N1CCc1ccccc1)C1CCCCC1 (stereo not given) | 1.2 | i | / | /
CN(C)CCN1C(=O)C2C(C(=O)Nc3cc(Cl)cc(Cl)c3)C3C=CC2(O3)C1C(=O)NC1CCCCC1 (stereo not given) | / | i | / | /
CC1=CC(=O)C(C(C)C)=C/C1=C(\c1cc(C(C)C)c(OP(=O)(O)O)cc1C)c1ccccc1C(=O)O | 1.8 | i | / | /
Cc1cc(C)c(-c2cc(C(=O)Nc3cc(C)ccc3C)[nH]n2)c(O)c1 | 0.57 | i | / | /
CCOC(=O)CC1CCCCN1C(=O)c1cc(COc2cccc3cnccc23)on1 (stereo not given) | / | i | / | /
CCOc1ccc(NC(=O)CN(C)C(=O)c2cc3c(s2)CCCCC3)cc1OCC | / | i | / | /
SMILES | KCNQ2 pot | KCNQ2 block | Kir21 confirm | HEK293 ctr | others
CCC(Oc1ccccc1)C(=O)N(C)CC(=O)N(CC(C)C)c1c(N)n(CC(C)C)c(=O)[nH]c1=O (stereo not given) | 0.84 | i | / | /
CCN(CC)CCN(C(=O)c1ccc2c(c1)CCCC2)c1nc2ccc(C)cc2s1 | / | i | / | /
CCn1nc(C)c(CN2CCC(C(=O)Nc3cccc(-c4cccc(Cl)c4)c3)CC2)c1C | / | i | / | /
COc1ccc2nc(NC(=S)NC(=O)c3ccco3)sc2c1 | 13* | i | i | i | CHO-K1 Tl ctr=3.0*;KCNQ1 sel pot=2.4*;KCNQ2 pot conf=6.4*;Kir21 spec=-28;KCNQ2 W236L MoA=i
COc1ccc(Br)cc1/C(C)=N/NC1=NCCN1 | 0.2 | i | / | /
Cc1ccccc1C(=O)NNC(=O)CSc1nc2ccccc2c(=O)[nH]1 | / | i | / | /
O=C(COC(=O)Cc1cccc(C(F)(F)F)c1)Nc1ccccc1 | 1.4 | i | / | /
CCOc1ccc(C(=O)NCC2CCN(CC3CCCCC3)CC2)cc1 | / | i | / | /
Oc1c(N=Nc2ccccn2)ccc2ccccc12 | 5.9* | i | i | i | CHO-K1 Tl ctr=91*;KCNQ1 sel pot=-14;KCNQ2 pot conf=28*;Kir21 spec=-39;KCNQ2 W236L MoA=i
Cc1ccccc1-c1nc(CN2CCCC(C(=O)NCCCN3CCOCC3)C2)c(C)o1 (stereo not given) | 0.91 | i | / | /
Cc1cccc(-n2nc3c(c2NC(=O)CCCl)CSC3)c1 | / | i | / | /
COc1ccc(C(=O)Nc2nnc(-c3ccc(F)cc3)s2)c(OC)c1 | 10* | i | i | i | CHO-K1 Tl ctr=-33;KCNQ1 sel pot=19*;KCNQ2 pot conf=-14;Kir21 spec=-38
Cc1cc(C(F)(F)F)nc(SCC(=O)NC2CC3CCC2C3)n1 (stereo not given) | 6* | i | / | / | CHO-K1 Tl ctr=-13;KCNQ1 sel pot=-11;KCNQ2 pot conf=43*;Kir21 spec=-54;KCNQ2 W236L MoA=i
O=C(NCc1ccco1)c1ccc(N2CCCCC2)c([N+](=O)[O-])c1 | 1.1 | i | / | /
Cc1ccc(C)c(NC(=O)C2CC(=O)N(C3CCCCC3)C2)c1 (stereo not given) | / | i | / | /
CCOC(=O)c1cccc(-n2c(C)cc(C=O)c2C)c1 | 2.6 | i | / | /
Cn1c(CNC(=O)c2ccccc2F)cc2ccccc21 | / | i | / | /
CC12CCC(C(=O)Nc3ccc(Cl)cc3)([C@H](Br)C1=O)C2(C)C (stereo not given in full) | / | i | / | /
CCCCCc1n[nH]c2c1CCCC2 | / | i | / | /
CCS(=O)(=O)N1Cc2ccccc2CC1C(=O)Nc1ccc(F)c(F)c1F (stereo not given) | 0.63 | i | / | /
COc1ccc(OC)c2sc(N(CCCN(C)C)C(=O)CCS(=O)(=O)c3ccccc3)nc12 | 9.9* | i | / | / | CHO-K1 Tl ctr=0;KCNQ1 sel pot=68*;KCNQ2 pot conf=-4;Kir21 spec=-56
O=C(COC(=O)C1(c2ccc(F)cc2)CCCC1)NCc1ccco1 | / | i | / | /
COc1cccc(C(=O)C(C#N)=C(SC)SC)c1 | / | i | / | /
N=c1c2c(-c3ccccc3)c(-c3ccccc3)n(Cc3ccco3)c2ncn1CCCn1ccnc1 | / | i | 32%* | 64%*
CC(C)=CCc1cc([C@@H]2COc3c(ccc4c3C=CC(C)(C)O4)C2)c(O)cc1O | 6* | i | i | i | CHO-K1 Tl ctr=-7;KCNQ1 sel pot=-2;KCNQ2 pot conf=-25;Kir21 spec=-28
CSc1ccc(CN2CCC(Cc3ccccc3)CC2)cc1 | / | i | 18%* | i
